# From PubChem BioAssay AID1159580 (chemical genetic matrix, 2015)
# Hit rate of the full screen: of about 5,500 compounds, about 2,000 (36%) were called active. Roughly 18% stayed inconclusive and do not appear here. The list shows a part of the results. Values without a mark were called inactive. Cut-off read from the data, not from the text of the source: active = normalized growth mostly below about 0.91 (no sharp cut-off); inconclusive = no clear call, values can overlap the other calls; inactive = mostly above about 0.92.
# Test: chemical genetic growth profiling, strain panel (AID 1159580);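 note: tested at 20 µM; growth read once vehicle control cultures reached saturation at 30 °C; 1 = growth at the plate median or of vehicle wells; lower values mean less growth of the strain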
# Details: S. cerevisiae deletion strains, growth OD
# [1] = locus YAR019C, strain CDC15, active compounds read low
# [2] = locus YBL105C, strain PKC1, active compounds read low
# [3] = locus YBR135W, strain CKS1, active compounds read low
# [4] = locus YBR136W, strain MEC1, active compounds read low
# [5] = locus YBR160W, strain CDC28, active compounds read low
# [6] = locus YDL017W, strain CDC7, active compounds read low
# [7] = locus YDL028C, strain MPS1, active compounds read low
# [8] = locus YDL101C, strain DUN1, active compounds read low
# [9] = locus YDL108W, strain KIN28, active compounds read low
# [10] = locus YDL132W, strain cdc53, active compounds read low
# [11] = locus YDL214C, strain PRR2, active compounds read low
# [12] = locus YDR052C, strain DBF4, active compounds read low
# [13] = locus YDR054C, strain cdc34, active compounds read low
# [14] = locus YDR226W, strain ADK1, active compounds read low
# [15] = locus YDR477W, strain SNF1, active compounds read low
# [16] = locus YER123W, strain YCK3, active compounds read low
# [17] = locus YER133W, strain GLC7, active compounds read low
# [18] = locus YFL009W, strain cdc4, active compounds read low
# [19] = locus YFL029C, strain CAK1, active compounds read low
# [20] = locus YFR003C, strain YPI1, active compounds read low
# [21] = locus YFR019W, strain FAB1, active compounds read low
# [22] = locus YFR028C, strain CDC14, active compounds read low
# [23] = locus YGR040W, strain KSS1, active compounds read low
# [24] = locus YGR052W, strain FMP48, active compounds read low
# [25] = locus YGR092W, strain DBF2, active compounds read low
# [26] = locus YHR030C, strain SLT2, active compounds read low
# [27] = locus YHR079C, strain IRE1, active compounds read low
# [28] = locus YHR082C, strain KSP1, active compounds read low
# [29] = locus YHR205W, strain SCH9, active compounds read low
# [30] = locus YIL147C, strain SLN1, active compounds read low
# [31] = locus YJL095W, strain BCK1, active compounds read low
# [32] = locus YJL128C, strain PBS2, active compounds read low
# [33] = locus YJL157C, strain FAR1, active compounds read low
# [34] = locus YJR016C, strain ILV3, active compounds read low
# [35] = locus YJR066W, strain TOR1 (second series), active compounds read low
# [36] = locus YJR066W, strain TOR1, active compounds read low
# [37] = locus YKL048C, strain ELM1, active compounds read low
# [38] = locus YKL067W, strain YNK1, active compounds read low
# [39] = locus YKL101W, strain HSL1, active compounds read low
# [40] = locus YKL193C, strain SDS22, active compounds read low
# [41] = locus YKL203C, strain TOR2, active compounds read low
# [42] = locus YLR113W, strain HOG1, active compounds read low
# [43] = locus YLR133W, strain CKI1, active compounds read low
# [44] = locus YLR403W, strain SFP1, active compounds read low
# [45] = locus YML070W, strain DAK1, active compounds read low
# [46] = locus YMR001C, strain CDC5, active compounds read low
# [47] = locus YMR205C, strain PFK2 (second series), active compounds read low
# [48] = locus YMR277W, strain FCP1, active compounds read low
# [49] = locus YNL006W, strain LST8, active compounds read low
# [50] = locus YNL020C, strain ARK1, active compounds read low
# [51] = locus YNL161W, strain CBK1, active compounds read low
# [52] = locus YNL183C, strain NPR1, active compounds read low
# [53] = locus YNL207W, strain RIO2, active compounds read low
# [54] = locus YNL222W, strain SSU72, active compounds read low
# [55] = locus YNL307C, strain MCK1 (second series), active compounds read low
# [56] = locus YOL078W, strain AVO1, active compounds read low
# [57] = locus YOL136C, strain PFK27, active compounds read low
# [58] = locus YOR061W, strain CKA2, active compounds read low
# [59] = locus YOR119C, strain RIO1, active compounds read low
# [60] = locus YOR231W, strain MKK1, active compounds read low
# [61] = locus YOR329C, strain SCD5, active compounds read low
# [62] = locus YPL031C, strain PHO85, active compounds read low
# [63] = locus YPL153C, strain RAD53, active compounds read low
# [64] = locus YPL204W, strain HRR25, active compounds read low
# [65] = locus YPL209C, strain IPL1, active compounds read low
# [66] = locus YPL256C, strain CLN2, active compounds read low
# [67] = locus YPR025C, strain CCL1, active compounds read low
# [68] = locus YPR106W, strain ISR1, active compounds read low
# [69] = locus YPR111W, strain DBF20, active compounds read low
# [70] = strain NNK1, active compounds read low
# [71] = strain TSCII, active compounds read low
compound,measurement,setting,value
Cc1ccc(NNC(=O)c2cccs2)cc1Cl,normalized growth,[1],0.969
same,normalized growth,[2],0.969
same,normalized growth,[3],0.971
same,normalized growth,[4],0.974
same,normalized growth,[5],0.957
same,normalized growth,[6],0.979
same,normalized growth,[7],0.972
same,normalized growth,[8],0.968
same,normalized growth,[9],0.967
same,normalized growth,[10],0.975
same,normalized growth,[11],0.964
same,normalized growth,[12],0.976
same,normalized growth,[13],0.966
same,normalized growth,[14],0.96
same,normalized growth,[15],0.974
same,normalized growth,[16],0.897
same,normalized growth,[17],0.966
same,normalized growth,[18],0.976
same,normalized growth,[19],0.966
same,normalized growth,[20],0.976
same,normalized growth,[21],0.958
same,normalized growth,[22],0.964
same,normalized growth,[23],0.963
same,normalized growth,[24],1.01
same,normalized growth,[25],0.824
same,normalized growth,[26],0.943
same,normalized growth,[27],0.97
same,normalized growth,[28],1.03
same,normalized growth,[29],0.964
same,normalized growth,[30],0.98
same,normalized growth,[31],0.984
same,normalized growth,[32],0.963
same,normalized growth,[33],0.952
same,normalized growth,[34],0.975
same,normalized growth,[35],0.925
same,normalized growth,[36],1.03
same,normalized growth,[37],0.945
same,normalized growth,[38],0.953
same,normalized growth,[39],0.963
same,normalized growth,[40],0.968
same,normalized growth,[41],1.03
same,normalized growth,[42],0.876
same,normalized growth,[43],0.968
same,normalized growth,[44],0.929
same,normalized growth,[45],0.918
same,normalized growth,[46],0.979
same,normalized growth,[47],0.961
same,normalized growth,[48],0.974
same,normalized growth,[49],0.975
same,normalized growth,[50],0.963
same,normalized growth,[51],0.966
same,normalized growth,[52],0.979
same,normalized growth,[53],0.976
same,normalized growth,[54],0.961
same,normalized growth,[55],0.922
same,normalized growth,[56],0.972
same,normalized growth,[57],0.943
same,normalized growth,[58],0.894
same,normalized growth,[59],1.02
same,normalized growth,[60],0.914
same,normalized growth,[61],0.978
same,normalized growth,[62],0.964
same,normalized growth,[63],0.949
same,normalized growth,[64],0.959
same,normalized growth,[65],0.967
same,normalized growth,[66],0.948
same,normalized growth,[67],0.969
same,normalized growth,[68],0.973
same,normalized growth,[69],0.962
same,normalized growth,[70],0.991
same,normalized growth,[71],0.972
Cc1cc(Cl)ccc1NNC(=O)c1sccc1Cl,normalized growth,[1],0.892
same,normalized growth,[2],0.912
same,normalized growth,[3],0.908
same,normalized growth,[4],0.9
same,normalized growth,[5],0.913
same,normalized growth,[6],0.915
same,normalized growth,[7],0.912
same,normalized growth,[8],0.907 (active)
same,normalized growth,[9],0.907
same,normalized growth,[10],0.928
same,normalized growth,[11],0.869
same,normalized growth,[12],0.898 (active)
same,normalized growth,[13],0.882
same,normalized growth,[14],0.894 (active)
same,normalized growth,[15],0.861
same,normalized growth,[16],0.787
same,normalized growth,[17],0.794
same,normalized growth,[18],0.893
same,normalized growth,[19],0.883
same,normalized growth,[20],0.911
same,normalized growth,[21],0.907
same,normalized growth,[22],0.894
same,normalized growth,[23],0.861
same,normalized growth,[24],0.861
same,normalized growth,[25],0.7
same,normalized growth,[26],0.152 (active)
same,normalized growth,[27],0.859
same,normalized growth,[28],0.884
same,normalized growth,[29],0.878
same,normalized growth,[30],0.913
same,normalized growth,[31],0.194 (active)
same,normalized growth,[32],0.89
same,normalized growth,[33],0.864
same,normalized growth,[34],0.898 (active)
same,normalized growth,[35],0.874
same,normalized growth,[36],0.835
same,normalized growth,[37],0.872
same,normalized growth,[38],0.861
same,normalized growth,[39],0.917
same,normalized growth,[40],0.893
same,normalized growth,[41],0.912
same,normalized growth,[42],0.779 (active)
same,normalized growth,[43],0.878
same,normalized growth,[44],0.831
same,normalized growth,[45],0.836
same,normalized growth,[46],0.894
same,normalized growth,[47],0.844
same,normalized growth,[48],0.905
same,normalized growth,[49],0.898 (active)
same,normalized growth,[50],0.885
same,normalized growth,[51],0.89 (active)
same,normalized growth,[52],0.858
same,normalized growth,[53],0.9
same,normalized growth,[54],0.896
same,normalized growth,[55],0.811
same,normalized growth,[56],0.888
same,normalized growth,[57],0.84
same,normalized growth,[58],0.876
same,normalized growth,[59],0.91
same,normalized growth,[60],0.823
same,normalized growth,[61],0.909
same,normalized growth,[62],0.861
same,normalized growth,[63],0.803
same,normalized growth,[64],0.822
same,normalized growth,[65],0.899 (active)
same,normalized growth,[66],0.803 (active)
same,normalized growth,[67],0.902
same,normalized growth,[68],0.903
same,normalized growth,[69],0.882
same,normalized growth,[70],0.897
same,normalized growth,[71],0.878 (active)
O=C(NNc1ccc(F)cc1F)c1sccc1Cl,normalized growth,[1],0.974
same,normalized growth,[2],0.96
same,normalized growth,[3],0.978
same,normalized growth,[4],0.971
same,normalized growth,[5],0.971
same,normalized growth,[6],0.968
same,normalized growth,[7],0.975
same,normalized growth,[8],0.961
same,normalized growth,[9],0.977
same,normalized growth,[10],0.969
same,normalized growth,[11],0.924
same,normalized growth,[12],0.971
same,normalized growth,[13],0.957
same,normalized growth,[14],0.968
same,normalized growth,[15],0.927
same,normalized growth,[16],0.841
same,normalized growth,[17],0.952
same,normalized growth,[18],0.975
same,normalized growth,[19],0.962
same,normalized growth,[20],0.978
same,normalized growth,[21],0.916
same,normalized growth,[22],0.977
same,normalized growth,[23],0.912
same,normalized growth,[24],1
same,normalized growth,[25],0.879
same,normalized growth,[26],0.903
same,normalized growth,[27],0.96
same,normalized growth,[28],0.987
same,normalized growth,[29],0.925
same,normalized growth,[30],0.968
same,normalized growth,[31],0.939
same,normalized growth,[32],0.967
same,normalized growth,[33],0.926
same,normalized growth,[34],0.976
same,normalized growth,[35],0.86
same,normalized growth,[36],1.01
same,normalized growth,[37],0.927
same,normalized growth,[38],0.952
same,normalized growth,[39],0.913
same,normalized growth,[40],0.976
same,normalized growth,[41],0.985
same,normalized growth,[42],0.858 (active)
same,normalized growth,[43],0.926
same,normalized growth,[44],0.917
same,normalized growth,[45],0.904
same,normalized growth,[46],0.974
same,normalized growth,[47],0.963
same,normalized growth,[48],0.984
same,normalized growth,[49],0.989
same,normalized growth,[50],0.939
same,normalized growth,[51],0.974
same,normalized growth,[52],0.956
same,normalized growth,[53],0.975
same,normalized growth,[54],0.975
same,normalized growth,[55],0.858
same,normalized growth,[56],0.968
same,normalized growth,[57],0.908
same,normalized growth,[58],0.83
same,normalized growth,[59],0.994
same,normalized growth,[60],0.914
same,normalized growth,[61],0.97
same,normalized growth,[62],0.944
same,normalized growth,[63],0.92
same,normalized growth,[64],0.914
same,normalized growth,[65],0.967
same,normalized growth,[66],0.894
same,normalized growth,[67],0.978
same,normalized growth,[68],0.957
same,normalized growth,[69],0.953
same,normalized growth,[70],0.967
same,normalized growth,[71],0.97
